Data taken from PubChem BioAssay (NCATS).
Inconclusive results are not listed. The source made the active and inactive calls. The call rests on the fitted dose curve; in most records, active means well fitted cell-killing curve with a large enough effect; inconclusive means small, poorly fitted or top-dose-only effect, or effect the other way; inactive means no such curve, though single readings can be large or run the other way.

Test: Quantitative High-Throughput drug screen in 47 multiple myeloma cell lines against the NCATS MIPE library collection: U266_ATCC cell viability assay (AID 1919864); further: nearly all actives have a fitted effect of over 35% in size;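 on viability (% of DMSO control): 0% = media-only wells without cells and 100% = DMSO-only wells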
Conditions: U266 myeloma viability, CellTiter-Glo ATP luminescence, 48 h; series mostly up to 45.8 µM; viability (% of DMSO control): at the top concentration
Outline: (§1)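 Cells were exposed to library compounds for 48 hours, after which ATP was measured by CellTiter-Glo. Signal was taken as median relative luminescence units.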
Potency means the concentration at half of the fitted maximal effect.

| Compound | viability (% of DMSO control) | Potency |
| --- | --- | --- |
| CCCC[N+]1(C)[C@H]2CC(OC(=O)[C@H](CO)c3ccccc3)C[C@H]1[C@H]1O[C@H]12 (stereo not given in full) | 133% (inactive) | – |
| CCOC(=O)c1cncn1[C@H](C)c1ccccc1 | 141% (inactive) | – |
| N#C[C@H](O[C@@H]1O[C@H](CO[C@@H]2O[C@H](CO)[C@H](O)[C@H](O)[C@H]2O)[C@H](O)[C@H](O)[C@H]1O)c1ccccc1 | – | 23.5 µM (active) |
| CC1(N2CCC(n3c([C@@H]4CCCNC4)nc4ccccc43)CC2)CCCCCCC1 | – | 5.26 µM (active) |
| CC(C)N(CCNC(=O)CN1CCCC1=O)C(C)C | 118% (inactive) | – |
| C[C@@H]1[C@H](O)[C@@H](C)C=CC=CCCC=CC=CC=CC=C[C@H](O[C@H]2O[C@@H](C)[C@H](O)[C@@H](N)[C@@H]2O)CC2O[C@](O)(C[C@@H](O)[C@H](O)CC[C@@H](O)C[C@@H](O)C[C@@H](O)CC(=O)O[C@H]1C)C[C@H](O)[C@H]2C(=O)O | 117% (inactive) | – |
| CN[C@@H]1Cc2cccc3[nH]c(=O)n(c23)C1 | 120% (inactive) | – |
| Clc1ccccc1C(c1ccccc1)(c1ccccc1)n1cccn1 | – | 10.5 µM (active) |
| C[C@@H]1CC[C@H]2[C@@H](C)C(=O)O[C@@H]3O[C@@]4(C)CC[C@H]1[C@]32OO4 | 115% (inactive) | – |
| Cc1[nH]nc2ccc(-c3cncc(OC[C@@H](N)Cc4c[nH]c5ccccc45)c3)cc12 | – | 0.0833 µM (active) |
| O=C(Oc1ccc([N+](=O)[O-])cc1)N1CCN(Cc2cccc(Oc3ccccc3)c2)CC1 | – | 14.8 µM (active) |
| C[C@@H]1O[C@@H](O[C@@H]2C=C3CC[C@@H]4[C@@H](CC[C@]5(C)[C@H](c6ccc(=O)oc6)CC[C@@]45O)[C@@]3(C)CC2)[C@H](O)[C@H](O)[C@H]1O | – | 0.0093 µM (active) |
| CC[C@@]1(O)C(=O)OCc2c1cc1n(c2=O)Cc2cc3ccccc3nc2-1 | – | 0.332 µM (active) |
| C[C@]12Cc3cn[nH]c3C[C@@H]1CC[C@@H]1[C@H]2CC[C@@]2(C)[C@H]1CC[C@]2(C)O | 132% (inactive) | – |
| CC1=C(O)C(=O)C=C2C1=CC=C1[C@@]2(C)CC[C@@]2(C)[C@@H]3C[C@](C)(C(=O)O)CC[C@]3(C)CC[C@]12C | – | 0.743 µM (active) |
| CC=C(C)C(=O)O[C@H]1C(C)=C2[C@@H]3OC(=O)[C@@](C)(O)[C@@]3(O)[C@@H](OC(=O)CCC)C[C@](C)(OC(C)=O)[C@@H]2[C@@H]1OC(=O)CCCCCCC | – | 0.935 µM (active) |
| COCC1(CO)C(=O)C2CCN1CC2 (stereo not given) | – | 2.96 µM (active) |
| CN1CCN(c2ccc([N+](=O)[O-])c3no[n+]([O-])c23)CC1 | – | 18.7 µM (active) |
| COc1ccc2c(c1)[C@]13CCCCC1C(C2)N(C)CC3 (stereo not given in full) | 136% (inactive) | – |
| CC(N[C@H]1C[C@H]1c1ccccc1)c1ccc2c(c1)OCCO2 (stereo not given in full) | – | 14.8 µM (active) |
| C#CC1(O)CCC2C3CCC4=CC(=O)CCC4(C)C3CCC21C (stereo not given) | 151% (inactive) | – |
| C[C@]12COC(=O)C[C@@H]1CC[C@@H]1[C@H]2CC[C@@]2(C)[C@H]1CC[C@]2(C)O | 133% (inactive) | – |
| CCOP(=O)(OCC)C(C)NC(=O)N(CCCl)N=O (stereo not given) | 119% (inactive) | – |
| CCc1c(C(=O)C(N)=O)c2c(OCC(=O)O)cccc2n1Cc1ccccc1 | 119% (inactive) | – |
| C=C[C@@H]1CN2CCC1C[C@H]2[C@H](O)c1ccnc2ccccc12 (stereo not given in full) | – | 20.9 µM (active) |
| CCN1CCN(C(=O)Cc2ccc(Nc3ncc(F)c(Nc4ccc(C(=O)Nc5ccccc5Cl)cc4)n3)cc2)CC1 | – | 7.43 µM (active) |

Test: Quantitative High-Throughput drug screen in 47 multiple myeloma cell lines against the NCATS MIPE library collection: XG6_PLB cell viability assay (AID 1919865); further: nearly all actives have a fitted effect of over 40% in size;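 on viability (% of control): 100% = DMSO-only wells and 0% = media-only wells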
Conditions: XG6 myeloma viability, CellTiter-Glo ATP luminescence, 48 h; series mostly up to 45.8 µM; viability (% of control): at the top concentration
Outline: as §1

| Compound | viability (% of control) | Potency |
| --- | --- | --- |
| CCCC[N+]1(C)[C@H]2CC(OC(=O)[C@H](CO)c3ccccc3)C[C@H]1[C@H]1O[C@H]12 (stereo not given in full) | 77.6% (inactive) | – |
| CCOC(=O)c1cncn1[C@H](C)c1ccccc1 | 90.1% (inactive) | – |
| N#C[C@H](O[C@@H]1O[C@H](CO[C@@H]2O[C@H](CO)[C@H](O)[C@H](O)[C@H]2O)[C@H](O)[C@H](O)[C@H]1O)c1ccccc1 | – | 18.7 µM (active) |
| CC1(N2CCC(n3c([C@@H]4CCCNC4)nc4ccccc43)CC2)CCCCCCC1 | – | 9.35 µM (active) |
| O=c1[nH]c2ccccc2n1C1CCN(Cc2ccc(-c3[nH]c4cc5ncnc5cc4nc3-c3ccccc3)cc2)CC1 | – | 7.43 µM (active) |
| CC(C)N(CCNC(=O)CN1CCCC1=O)C(C)C | 113% (inactive) | – |
| CC(=Cc1csc(C)n1)[C@@H]1C[C@H]2O[C@@H]2CCC[C@H](C)[C@@H](O)[C@@H](C)C(=O)C(C)(C)[C@@H](O)CC(=O)O1 | 31.7% (inactive) | – |
| Clc1ccccc1C(c1ccccc1)(c1ccccc1)n1cccn1 | 132% (inactive) | – |
| Cc1[nH]nc2ccc(-c3cncc(OC[C@@H](N)Cc4c[nH]c5ccccc45)c3)cc12 | – | 0.418 µM (active) |
| O=C(Oc1ccc([N+](=O)[O-])cc1)N1CCN(Cc2cccc(Oc3ccccc3)c2)CC1 | – | 23.5 µM (active) |
| C[C@@H]1O[C@@H](O[C@@H]2C=C3CC[C@@H]4[C@@H](CC[C@]5(C)[C@H](c6ccc(=O)oc6)CC[C@@]45O)[C@@]3(C)CC2)[C@H](O)[C@H](O)[C@H]1O | – | 0.0166 µM (active) |
| CC[C@@]1(O)C(=O)OCc2c1cc1n(c2=O)Cc2cc3ccccc3nc2-1 | – | 0.0148 µM (active) |
| NC1=NC(=O)N2CC12 (stereo not given) | – | 9.35 µM (active) |
| C[C@]12Cc3cn[nH]c3C[C@@H]1CC[C@@H]1[C@H]2CC[C@@]2(C)[C@H]1CC[C@]2(C)O | 101% (inactive) | – |
| CC1=C(O)C(=O)C=C2C1=CC=C1[C@@]2(C)CC[C@@]2(C)[C@@H]3C[C@](C)(C(=O)O)CC[C@]3(C)CC[C@]12C | – | 0.743 µM (active) |
| CC=C(C)C(=O)O[C@H]1C(C)=C2[C@@H]3OC(=O)[C@@](C)(O)[C@@]3(O)[C@@H](OC(=O)CCC)C[C@](C)(OC(C)=O)[C@@H]2[C@@H]1OC(=O)CCCCCCC | – | 0.372 µM (active) |
| COCC1(CO)C(=O)C2CCN1CC2 (stereo not given) | – | 1.66 µM (active) |
| CN1CCN(c2ccc([N+](=O)[O-])c3no[n+]([O-])c23)CC1 | – | 20.9 µM (active) |
| O=C(N[C@@H](COc1ccc2[nH]c(=O)[nH]c2c1)c1ccccc1)c1cccn(Cc2ccc(F)c(F)c2)c1=O | – | 18.7 µM (active) |
| C[C@]12CCC(=O)C(O)=C1CC[C@@H]1[C@H]3CCC(=O)[C@@]3(C)CC[C@@H]12 | 91.9% (inactive) | – |
| COc1cc([C@@H]2c3cc4c(cc3[C@@H](O)C3COC(=O)C32)OCO4)cc(OC)c1O (stereo not given in full) | – | 0.0148 µM (active) |
| COc1ccc2c(c1)[C@]13CCCCC1C(C2)N(C)CC3 (stereo not given in full) | 89.7% (inactive) | – |
| CC(N[C@H]1C[C@H]1c1ccccc1)c1ccc2c(c1)OCCO2 (stereo not given in full) | 106% (inactive) | – |
| C#CC1(O)CCC2C3CCC4=CC(=O)CCC4(C)C3CCC21C (stereo not given) | 96.8% (inactive) | – |
| CCOP(=O)(OCC)C(C)NC(=O)N(CCCl)N=O (stereo not given) | 106% (inactive) | – |
| CSCC[C@@H](NC(=O)[C@@H](Cc1ccccc1)NC(=O)CNC(=O)CNC(=O)[C@@H](N)Cc1ccc(O)cc1)C(=O)O | 125% (inactive) | – |
| CCc1c(C(=O)C(N)=O)c2c(OCC(=O)O)cccc2n1Cc1ccccc1 | 109% (inactive) | – |
| CCN1CCN(C(=O)Cc2ccc(Nc3ncc(F)c(Nc4ccc(C(=O)Nc5ccccc5Cl)cc4)n3)cc2)CC1 | – | 0.743 µM (active) |
| O=C(O)CNC(=O)c1c(O)c2ccccc2n(Cc2ccccc2)c1=O | 99.3% (inactive) | – |
